According to PubChem BioAssay AID1159580 (chemical genetic matrix, 2015):
“And” between values parts separate entries of the source, which are not always exact repeats. Equal values may be shown once. About 2,000 (36%) of roughly 5,500 compounds were called active. Another 18% or so got no clear call; they are omitted. No stated cut-off is given here; in the data, active means normalized growth mostly below about 0.91 (no sharp cut-off); inconclusive means no clear call, values can overlap the other calls; inactive means mostly above about 0.92. This is one part of the list.

Assay: chemical genetic growth profiling, strain panel (AID 1159580);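 further: tested at 20 µM; growth read once vehicle control cultures reached saturation at 30 °C; 1 = growth at the plate median or of vehicle wells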
Conditions: S. cerevisiae deletion strains, growth OD

Measured: normalized growth

COc1cc(O)c2c(=O)cc(C)oc2c1CC=C(C)C
active: locus YAL013W, strain DEP1, stronger effect = lower value 0.864 | locus YCL029C, strain bik1, stronger effect = lower value 0.872 | locus YDL035C, strain GPR1, stronger effect = lower value 0.805 | locus YDL074C, strain BRE1, stronger effect = lower value 0.748 | locus YDL192W, strain arf1, stronger effect = lower value 0.814 | locus YDR101C, strain arx1, stronger effect = lower value 0.89 | locus YDR137W, strain rgp1, stronger effect = lower value 0.817 | locus YDR162C, strain NBP2, stronger effect = lower value 0.696 | locus YDR195W, strain ref2 1.17 [resistant] | locus YDR318W, strain mcm21, stronger effect = lower value 0.806 | locus YDR392W, strain spt3, stronger effect = lower value 0.496 | locus YDR502C, strain sam2, stronger effect = lower value 0.909 | locus YER167W, strain BCK2, stronger effect = lower value 0.893 | locus YGL086W, strain mad1, stronger effect = lower value 0.876 | locus YHR013C, strain ard1, stronger effect = lower value 1.21 [resistant] | locus YHR129C, strain ARP1, stronger effect = lower value 0.919 | locus YIL066C, strain RNR3, stronger effect = lower value 0.781 | locus YIL125W, strain kgd1, stronger effect = lower value 0.93 | locus YIR030C, strain dcg1, stronger effect = lower value 0.92 | locus YJL095W, strain BCK1 (second series), stronger effect = lower value 0.905 | locus YJL129C, strain trk1, stronger effect = lower value 0.867 | locus YKR001C, strain vps1, stronger effect = lower value 0.806 | locus YLR113W, strain HOG1, stronger effect = lower value 0.838 | locus YLR262C, strain YPT6 (second series), stronger effect = lower value 0.827 | locus YLR268W, strain sec22, stronger effect = lower value 0.816 | locus YLR320W, strain mms22, stronger effect = lower value 0.83 | locus YLR330W, strain CHS5, stronger effect = lower value 0.811 | locus YLR342W, strain FKS1 (second series), stronger effect = lower value 0.78 | locus YLR371W, strain rom2, stronger effect = lower value 0.831 | locus YLR418C, strain cdc73, stronger effect = lower value 0.628 | locus YML032C, strain rad52, stronger effect = lower value 0.858 | locus YMR058W, strain fet3, stronger effect = lower value 0.845 | locus YMR205C, strain PFK2, stronger effect = lower value 0.849 | locus YNL071W, strain lat1, stronger effect = lower value 0.847 | locus YNL233W, strain BNI4, stronger effect = lower value 0.852 | locus YNL307C, strain MCK1, stronger effect = lower value 0.618 | locus YOL147C, strain pex11, stronger effect = lower value 0.818 | locus YOR144C, strain elg1, stronger effect = lower value 0.919 | locus YOR184W, strain ser1, stronger effect = lower value 0.587 | locus YPR163C, strain tif3, stronger effect = lower value 0.776 | strain wtn01, stronger effect = lower value 0.852
inactive: locus YAL021C, strain ccr4, stronger effect = lower value 0.99 | locus YAL026C, strain drs2, stronger effect = lower value 0.996 | locus YAL030W, strain snc1, stronger effect = lower value 0.967 | locus YBL061C, strain skt5, stronger effect = lower value 0.96 | locus YBR009C, strain hhf1, stronger effect = lower value 0.917 | locus YBR021W, strain FUR4, stronger effect = lower value 0.9 | locus YBR023C, strain chs3, stronger effect = lower value 0.941 | locus YBR171W, strain sec66, stronger effect = lower value 0.968 | locus YBR229C, strain ROT2, stronger effect = lower value 0.93 | locus YBR231C, strain swc5, stronger effect = lower value 0.98 | locus YBR279W, strain paf1, stronger effect = lower value 0.991 | locus YCL011C, strain gbp2, stronger effect = lower value 0.962 | locus YCL016C, strain dcc1, stronger effect = lower value 0.953 | locus YCL069W, strain vba3, stronger effect = lower value 0.997 | locus YCR088W, strain abp1, stronger effect = lower value 0.982 | locus YDL005C, strain med2, stronger effect = lower value 1.03 | locus YDL040C, strain nat1, stronger effect = lower value 0.986 | locus YDL101C, strain DUN1, stronger effect = lower value 0.954 | locus YDL185W, strain tfp1, stronger effect = lower value 0.929 | locus YDR001C, strain nth1, stronger effect = lower value 0.979 | locus YDR069C, strain doa4, stronger effect = lower value 0.97 | locus YDR150W, strain NUM1, stronger effect = lower value 0.946 | locus YDR159W, strain sac3, stronger effect = lower value 0.959 | locus YDR297W, strain sur2, stronger effect = lower value 0.967 | locus YDR334W, strain swr1, stronger effect = lower value 0.984 | locus YDR335W, strain msn5, stronger effect = lower value 0.986 | locus YDR388W, stronger effect = lower value 0.943 | locus YEL003W, strain gim4, stronger effect = lower value 0.957 | locus YEL037C, strain rad23, stronger effect = lower value 0.984 | locus YEL061C, strain CIN8 (second series), stronger effect = lower value 0.993 | locus YEL061C, strain CIN8, stronger effect = lower value 0.941 | locus YER015W, strain faa2, stronger effect = lower value 0.977 | locus YER016W, strain bim1, stronger effect = lower value 0.965 | locus YER110C, stronger effect = lower value 0.947 | locus YER111C, strain swi4, stronger effect = lower value 1.01 | locus YER155C, strain BEM2 (second series), stronger effect = lower value 0.903 | locus YER155C, strain BEM2, stronger effect = lower value 0.928 | locus YFR010W, strain ubp6, stronger effect = lower value 1 | locus YGL078C, strain dbp3, stronger effect = lower value 0.971 | locus YGL167C, strain pmr1, stronger effect = lower value 0.952 | locus YGL173C, strain kem1, stronger effect = lower value 0.982 | locus YGL227W, strain vid30, stronger effect = lower value 1 | locus YGL240W, strain doc1, stronger effect = lower value 0.987 | locus YGL248W, strain PDE1, stronger effect = lower value 0.898 | locus YGL253W, strain hxk2, stronger effect = lower value 0.99 | locus YGR078C, strain PAC10, stronger effect = lower value 0.874 | locus YGR135W, strain pre9, stronger effect = lower value 1 | locus YGR252W, strain gcn5, stronger effect = lower value 0.839 | locus YHR027C, strain rpn1, stronger effect = lower value 0.985 | locus YHR030C, strain SLT2, stronger effect = lower value 0.95 | locus YHR079C, strain IRE1 (second series), stronger effect = lower value 0.949 | locus YHR079C, strain IRE1, stronger effect = lower value 0.953 | locus YHR094C, strain hxt1, stronger effect = lower value 0.941 | locus YHR142W, strain chs7, stronger effect = lower value 0.884 | locus YHR200W, strain rpn10, stronger effect = lower value 0.952 | locus YIL073C, strain SPO22, stronger effect = lower value 0.849 | locus YJL092W, strain hpr5, stronger effect = lower value 0.985 | locus YJL115W, strain asf1, stronger effect = lower value 1.02 | locus YJL134W, strain LCB3, stronger effect = lower value 0.946 | locus YJL154C, strain vps35, stronger effect = lower value 1 | locus YJL164C, strain tpk1, stronger effect = lower value 0.941 | locus YJL166W, strain qcr8, stronger effect = lower value 0.967 | locus YJL168C, strain set2, stronger effect = lower value 0.965 | locus YJL187C, strain SWE1 (second series), stronger effect = lower value 0.943 | locus YJR043C, strain POL32, stronger effect = lower value 0.87 | locus YJR066W, strain TOR1, stronger effect = lower value 0.929 | locus YKL009W, strain mrt4, stronger effect = lower value 0.897 | locus YKL068W, stronger effect = lower value 0.945 | locus YKL085W, strain MDH1 (second series), stronger effect = lower value 0.936 | locus YKL085W, strain MDH1, stronger effect = lower value 0.936 | locus YKL160W, strain elf1, stronger effect = lower value 0.945 | locus YKR026C, strain gcn3, stronger effect = lower value 0.986 | locus YKR091W, strain srl3, stronger effect = lower value 0.978 | locus YLL001W, strain dnm1, stronger effect = lower value 0.982 | locus YLL026W, stronger effect = lower value 0.974 | locus YLL041C, strain sdh2, stronger effect = lower value 0.96 | locus YLR027C, strain aat2, stronger effect = lower value 0.972 | locus YLR039C, strain RIC1, stronger effect = lower value 0.797 | locus YLR058C, strain SHM2, stronger effect = lower value 0.912 | locus YLR102C, strain apc9, stronger effect = lower value 0.945 | locus YLR221C, strain rsa3, stronger effect = lower value 0.942 | locus YLR258W, strain gsy2, stronger effect = lower value 0.972 | locus YLR262C, strain YPT6, stronger effect = lower value 0.674 | locus YLR342W, strain FKS1, stronger effect = lower value 0.929 | locus YLR357W, strain rsc2, stronger effect = lower value 1.06 | locus YLR370C, strain arc18, stronger effect = lower value 0.97 | locus YLR384C, strain iki3, stronger effect = lower value 0.991 | locus YML016C, strain PPZ1, stronger effect = lower value 0.944 | locus YML120C, strain ndi1, stronger effect = lower value 0.976 | locus YML124C, strain tub3, stronger effect = lower value 0.945 | locus YMR078C, strain ctf18, stronger effect = lower value 0.919 | locus YMR125W, strain sto1, stronger effect = lower value 0.997 | locus YMR129W, stronger effect = lower value 0.979 | locus YMR223W, strain ubp8, stronger effect = lower value 0.911 | locus YMR231W, strain pep5, stronger effect = lower value 1.01 | locus YMR307W, strain GAS1, stronger effect = lower value 0.668 | locus YNL067W, strain RPL9B, stronger effect = lower value 1 | locus YNL153C, strain GIM3, stronger effect = lower value 0.926 | locus YNL183C, strain NPR1, stronger effect = lower value 0.935 | locus YNL209W, strain ssb2, stronger effect = lower value 0.973 | locus YNL248C, strain rpa49, stronger effect = lower value 1.04 | locus YNL250W, strain rad50, stronger effect = lower value 0.977 | locus YNL271C, strain bni1, stronger effect = lower value 0.953 | locus YNL298W, strain CLA4, stronger effect = lower value 0.923 | locus YNL322C, strain KRE1 (second series), stronger effect = lower value 0.998 | locus YNR049C, strain mso1, stronger effect = lower value 0.996 | locus YNR052C, strain pop2, stronger effect = lower value 0.988 | locus YOL012C, strain htz1 0.465 | locus YOR001W, strain rrp6, stronger effect = lower value 0.989 | locus YOR061W, strain CKA2, stronger effect = lower value 0.92 | locus YOR069W, strain VPS5, stronger effect = lower value 0.964 | locus YOR070C, strain gyp1, stronger effect = lower value 0.982 | locus YOR080W, strain dia2, stronger effect = lower value 0.993 | locus YOR083W, strain WHI5, stronger effect = lower value 0.97 | locus YOR106W, strain vam3, stronger effect = lower value 0.971 | locus YOR136W, strain idh2, stronger effect = lower value 0.963 | locus YOR231W, strain MKK1, stronger effect = lower value 0.941 | locus YOR265W, strain rbl2, stronger effect = lower value 0.973 | locus YOR270C, strain vph1, stronger effect = lower value 0.837 | locus YOR290C, strain snf2, stronger effect = lower value 0.941 | locus YOR316C, strain cot1, stronger effect = lower value 0.944 | locus YPL051W, strain arl3, stronger effect = lower value 0.936 | locus YPL078C, strain atp4, stronger effect = lower value 0.959 | locus YPL106C, strain sse1, stronger effect = lower value 0.954 | locus YPL240C, strain hsp82, stronger effect = lower value 0.965 | locus YPL256C, strain CLN2, stronger effect = lower value 0.933 | locus YPR119W, strain clb2, stronger effect = lower value 0.951 | locus YPR141C, strain kar3, stronger effect = lower value 0.93 | locus YPR167C, strain met16, stronger effect = lower value 0.937
0.78 (active) and 0.962 (inactive): locus YJL095W, strain BCK1, stronger effect = lower value
